# Data from PubChem BioAssay AID686978 (National Center for Advancing Translational Sciences (NCATS), 2013).
# Among all 420,000 compounds or so, about 64,000 (15%) were called active. About 27% were inconclusive and are not listed. Calls come from the whole dose curve; as a rule, active = well fitted inhibition curve with a large enough effect; inconclusive = small, poorly fitted or top-dose-only effect; inactive = flat fitted curve, though single readings scatter. Only a sample is shown. A call without a number means that no potency is given here.
# Experiment: qHTS for Inhibitors of human tyrosyl-DNA phosphodiesterase 1 (TDP1): qHTS in cells in absence of CPT; note: nearly all actives have a fitted effect of over 55% in size
# Conditions: DT40 Tdp1-/- hTDP1 cells, no CPT, ATP luminescence, 48 h; activity change, negative = growth inhibition: at 46.2 µM (top of the series)
# In short: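 Stably hTDP1-transfected Tdp1-null chicken DT40 cells were treated with library compounds minus camptothecin and grown for at least 48 hr at 37 °C, after which cellular ATP was quantified by luminescence.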
# Potency is the fitted concentration of half-maximal effect.
row,Structure (SMILES),Potency
1,COCCn1c(=O)c(-c2ccccc2)nc2cnc(N3CCOCC3)nc21,inactive
2,COc1ccc(Cl)cc1NC(=O)CSc1nc(=O)[nH]c2c1CCCC2,inactive
3,CC(C)Cc1nc(Cl)c(C#N)c2c1CCC2,inactive
4,CN(Cc1ccco1)c1cc(-c2ccccc2C(F)(F)F)ncn1,inactive
5,CC(=O)Nc1ccc(S(=O)(=O)N2CCC(C(=O)NC3CC3)CC2)cc1,inactive
6,CC(=O)Nc1ccc(S(=O)(=O)N2CCn3cccc3C2C)cc1 (centres undefined),inactive
7,Cc1nn(-c2ccccc2)c(=O)c2noc(C)c12,inactive
8,CN(C)C(=O)CCc1ccc2c3c([nH]c2c1)[C@]1(C)[C@@H](C(=O)N2CCOCC2)C[C@H](CC(=O)NCCc2ccccn2)C(=O)N1CC3,inactive
9,Cc1nc(SCC(=O)Nc2cc(C)on2)c2c3c(sc2n1)CCCC3,inactive
10,CCCOC(=O)c1cc2ccccc2oc1=O,inactive
11,Cc1ccc(Oc2cc(NC(=O)CCCn3nc(C)c([N+](=O)[O-])c3C)cc([N+](=O)[O-])c2)cc1,18.4 µM (active)
12,CNc1nc(-c2ccccc2)cc(-c2ccccc2)n1,inactive
13,COc1cccc(CNC(=O)c2nnn(CC(=O)Nc3cc(Cl)ccc3C)c2N)c1,inactive
14,COc1ccc(C/C(N)=N/OC(=O)c2ccco2)cc1OC,inactive
15,COc1ccccc1OCCn1c(SCC(N)=O)nc2ccccc21,inactive
16,COc1ccccc1N1CCN(C(CNC(=O)C(=O)NCc2ccc(C)cc2)c2cccnc2)CC1 (centres undefined),2.06 µM (active)
17,COc1ccccc1CNC(=O)C1Cc2ccccc2C(=O)O1 (centres undefined),inactive
18,CN(C)C(=O)CSc1n[nH]c(-c2ccco2)n1,inactive
19,CCOC(=O)c1c(C)[nH]c(CCC(=O)NCCCN2CCN(c3cc(C)ccc3C)CC2)c1C,4.61 µM (active)
20,COc1ccc(/C=C/C(=O)c2ccc(NS(=O)(=O)c3ccc(C)cc3)cc2)cc1O,20.6 µM (active)
21,O=C(Cn1cc2c(n1)CCCCC2)NCCN1CCOCC1,inactive
22,CCOc1cc2[nH]c(=S)n(Cc3ccc(C(=O)N4CCN(C)CC4)cc3)c(=O)c2cc1OCC,16.4 µM (active)
23,COc1cc(C(=O)OCCCN2CCOCC2)cc(OC)c1OC,inactive
24,CCCCSc1[nH]c(=O)c(C(=O)OCC)cc1C#N,inactive
25,Cc1cnc(NC(=O)CSc2c(Cl)cccc2Cl)s1,13 µM (active)
26,COc1cccc(C(=O)N2CCC(n3nccc3NC(=O)C3CCOC3)CC2)c1 (centres undefined),inactive
27,Cc1nn(-c2ccccc2)c(C)c1/C=C/C(=O)OC(C)C(N)=O (centres undefined),inactive
28,O=C(OCc1ccc([N+](=O)[O-])cc1)c1ccccn1,inactive
29,Cc1ccc2nc(COc3ccc(NC(=O)COc4ccccc4F)cc3)cc(=O)n2c1,inactive
